In PubChem BioAssay (Tox21):
Records with an inconclusive call do not appear. Active and inactive are the calls of the source. Unless noted, the call rests on the fitted dose curve; in most records, active means well fitted curve in the direction sought with a large enough effect in the repeat runs; inconclusive means weak or mixed curves; inactive means no such curve, though single readings can be large; an effect the other way counts as inactive or inconclusive.

What was measured:
[1] = qHTS assay for small molecules that induce genotoxicity in human embryonic kidney cells expressing luciferase-tagged ATAD5 (AID 651632); further: nearly all actives have a fitted effect of over 15% in size
Procedure, shortened: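 ATAD5-luc HEK293T, 2,000 cells/well; cpd or DMSO pin-transferred; 16 hr, 37C/5% CO2; Amplite 30 min RT; luminescence.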

[2] = qHTS assay for small molecules that induce genotoxicity in human embryonic kidney cells expressing luciferase-tagged ATAD5 - cell viability (AID 651634; calls by dose curve; further: nearly all actives have a fitted effect of over 25% in size)
Procedure, shortened: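 Fluorescence from CellTiter-Fluor, reporting protease activity within live cells, served as the viability read-out. HEK293T cells carrying luciferase-tagged ATAD5 had been treated with compound for 15.5 hr at 37C.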

[3] = qHTS assay for small molecule disruptors of the mitochondrial membrane potential - cell viability (AID 720634; calls by dose curve;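 further: human HepG2 liver cancer cells; series mostly up to about 83 µM; nearly all actives have a fitted effect of over 20% in size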)
Procedure, shortened: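 Cells: HepG2, 2,000/well, attached overnight. Compound 1 hr, 37 C/5% CO2. +m-MPI dye, +CellTiter-Glo 30 min RT. Readout: luminescence (ATP).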

[4] = qHTS assay for small molecule disruptors of the mitochondrial membrane potential (AID 720635)
Procedure, shortened: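 HepG2 cells (2,000/well) attached overnight at 37C, then took compound for 1 hr at 37C, 5% CO2. Mito-MPS dye was added for 30 min; fluorescence was read at 490/535 nm (monomers) and 540/590 nm (aggregates).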

[5] = qHTS assay to test for compound auto fluorescence at 590 nm (red) in HepG2 cells (AID 720674)
Procedure, shortened: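 Compound auto-fluorescence is scored relative to Rose Bengal sodium, measured at 540/590 nm in live HepG2 cultures after 1 hr compound contact (37 C, 5% CO2).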

[6] = qHTS assay to test for compound auto fluorescence at 535 nm (green) in HepG2 cells (AID 720675)
[7] = qHTS assay to test for compound auto fluorescence at 460 nm (blue) in HEK293 cells (AID 720678)
Procedure, shortened: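 Triamterene serves as the blue fluorophore standard. Compound signal at 405/460 nm is read in HEK293 wells (2,000 cells, 10% dialyzed FBS) after overnight treatment at 37C.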

[8] = qHTS assay to test for compound auto fluorescence at 535 nm (green) in HEK293 cells (AID 720680)
[9] = qHTS assay to test for compound auto fluorescence at 460 nm (blue) in HEK293 cell free culture (AID 720681)
Procedure, shortened: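 Test compounds were pinned into cell-free culture medium (DMEM with 10% FBS) and fluorescence was read directly at Ex/Em 405/460 nm. Signals were expressed as fluorescence equivalents of triamterene, with DMSO vehicle as control.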

[10] = qHTS assay to test for compound auto fluorescence at 535 nm (green) in HEK293 cell free culture (AID 720682)
Procedure, shortened: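 Intrinsic compound fluorescence is measured in culture medium containing 10% FBS, with excitation at 485 nm and detection at 535 nm, referenced to fluorescein.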

[11] = qHTS assay to test for compound auto fluorescence at 590 nm (red) in HEK293 cell free culture (AID 720683)
Procedure, shortened: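 Tox21 10K library compounds were pinned into cell-free DMEM with 10% FBS and fluorescence was read at excitation 540 nm. Activity is expressed as Rose Bengal sodium equivalency.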

[12] = qHTS assay to test for compound auto fluorescence at 590 nm (red) in HepG2 cell free culture (AID 720684)
Procedure, shortened: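 Red fluorescence (540 nm excitation, 590 nm emission) was measured after compound transfer into cell-free MEM supplemented with 10% FBS. Values are equivalencies against Rose Bengal sodium.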

[13] = qHTS assay to test for compound auto fluorescence at 460 nm (blue) in HepG2 cell free culture (AID 720685)
Procedure, shortened: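 Compound (23 nL) or DMSO pinned into cell-free MEM with 10% FBS; blue fluorescence read at 405/460 nm excitation/emission, expressed as auto-fluorescence equivalency to triamterene.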

[14] = qHTS assay to test for compound auto fluorescence at 535 nm (green) in HepG2 cell free culture (AID 720686)
[15] = qHTS assay to test for compound auto fluorescence at 460 nm (blue) in HepG2 cells (AID 720687)
Procedure, shortened: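 Cells (2,000/well in MEM with 10% FBS) attached overnight at 37 C, then were exposed to compound or DMSO for 1 hr at 37 C, 5% CO2. Fluorescence read at Ex/Em 405/460 nm, expressed as triamterene-equivalent signal.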

[16] = qHTS assay for small molecule agonists of the p53 signaling pathway - cell viability (AID 651633; calls by dose curve;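 further: p53RE-bla HCT reporter cells with a stable beta-lactamase p53 reporter; series mostly up to about 83 µM; nearly all actives have a fitted effect of over 30% in size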)
Procedure, shortened: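 p53RE-bla cells, seeded at 4,000 per well and rested 5 h at 37 C/5% CO2, received compounds in DMSO for 16 h at 37 C. CellTiter-Glo was then added, and luminescence was read after 30 min at room temperature to gauge cytotoxicity.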

[17] = qHTS assay to test for compound auto fluorescence at 590 nm (red) in HEK293 cells (AID 720679)
Procedure, shortened: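 We plated HEK293 cells in 10% dialyzed FBS medium, let them adhere for 4-5 hr, then added 23 nL compound. Overnight at 37C and 5% CO2 preceded fluorescence measurement at 540/590nm.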

[18] = molecular target: Glucocorticoid receptor (Homo sapiens) (UniProt P04150); experiment: qHTS assay to identify small molecule agonists of the glucocorticoid receptor (GR) signaling pathway (AID 720691; active means well fitted activation curve with a large enough effect in the signal ratio in the repeat runs, not every such curve was filed as active; the % refers to the signal ratio)
Chain of Glucocorticoid receptor (Homo sapiens) (P04150 whole entry, looked up): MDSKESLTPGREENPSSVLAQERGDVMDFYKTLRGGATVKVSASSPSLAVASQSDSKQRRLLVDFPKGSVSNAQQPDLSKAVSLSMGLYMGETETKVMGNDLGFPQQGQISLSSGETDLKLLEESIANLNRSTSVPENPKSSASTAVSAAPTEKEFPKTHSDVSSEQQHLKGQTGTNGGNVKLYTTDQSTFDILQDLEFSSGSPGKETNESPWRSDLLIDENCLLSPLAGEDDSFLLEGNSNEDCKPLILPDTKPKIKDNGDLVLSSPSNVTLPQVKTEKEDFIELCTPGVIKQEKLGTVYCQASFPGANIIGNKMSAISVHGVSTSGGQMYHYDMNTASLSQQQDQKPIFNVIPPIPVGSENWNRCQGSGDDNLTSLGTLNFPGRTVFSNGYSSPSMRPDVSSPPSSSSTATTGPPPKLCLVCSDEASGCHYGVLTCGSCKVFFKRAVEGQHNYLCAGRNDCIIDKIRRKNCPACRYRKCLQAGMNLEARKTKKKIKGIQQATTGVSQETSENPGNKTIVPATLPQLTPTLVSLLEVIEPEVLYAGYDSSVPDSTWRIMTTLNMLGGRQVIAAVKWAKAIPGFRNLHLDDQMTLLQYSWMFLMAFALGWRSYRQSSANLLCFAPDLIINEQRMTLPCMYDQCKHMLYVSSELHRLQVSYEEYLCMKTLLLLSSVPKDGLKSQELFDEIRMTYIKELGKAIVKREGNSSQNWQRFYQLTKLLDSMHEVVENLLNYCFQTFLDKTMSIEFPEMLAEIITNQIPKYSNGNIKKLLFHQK
Procedure, shortened: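 Fluorescence intensity from LiveBLAzer B/G FRET substrate (2 h, room temperature) reports beta-lactamase expression driven by the glucocorticoid response element in GR-bla HeLa cells after 18 h compound exposure at 37 C.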

[19] = molecular target: Glucocorticoid receptor (Homo sapiens) (UniProt P04150); experiment: qHTS assay to identify small molecule antagonists of the glucocorticoid receptor (GR) signaling pathway (AID 720692; active means well fitted inhibition curve with a large enough effect in the signal ratio in the repeat runs, not every such curve was filed as active; the % refers to the signal ratio)
Procedure, shortened: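 HeLa GR-bla cells; cmpd + dex 5 nM final, 18 h 37 C; LiveBLAzer B/G FRET substrate 2 h RT; fluorescence intensity read. Antagonist mode, qHTS.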
On the % scale 0 is the no-effect control and ±100 the full control effect.

Cn1c(=O)c2c(ncn2CCO)n(C)c1=O
inactive: outcome [1] | Potency [2] | outcome [3] | Potency [4] | outcome [5] | outcome [6] | outcome [7] | outcome [8] | outcome [9] | outcome [10] | outcome [11] | outcome [12] | outcome [13] | outcome [14] | outcome [15]

COc1cc2c(cc1OC)C(=O)C(CC1CCN(Cc3ccccc3)CC1)C2 (centres undefined)
inactive: outcome [1] | outcome [16] | outcome [3] | Potency [4] | outcome [5] | outcome [6] | outcome [7] | outcome [17] | outcome [8] | outcome [9] | outcome [10] | outcome [11] | outcome [12] | outcome [13] | outcome [14] | outcome [15]

OCC(O)CN1CCN(c2ccccc2)CC1 (centres undefined)
inactive: outcome [1] | outcome [3] | Potency [4] | outcome [5] | outcome [6] | outcome [7] | outcome [17] | outcome [8] | outcome [9] | outcome [10] | outcome [11] | outcome [12] | outcome [13] | outcome [14] | outcome [15] | Potency [18] | outcome [19]

COc1ccc2c(c1)c1c3n2CCN(C)C3=NCC1
inactive: outcome [1] | Potency [2] | outcome [3] | Potency [4] | outcome [6] | outcome [7] | outcome [17] | outcome [8] | outcome [9] | outcome [10] | outcome [11] | outcome [12] | outcome [13] | outcome [14] | outcome [15] | Potency [18]

C/C=C(\C)C(C)=O
inactive: outcome [1] | outcome [16] | Potency [2] | outcome [3] | outcome [6] | outcome [7] | outcome [17] | outcome [8] | outcome [9] | outcome [10] | outcome [11] | outcome [12] | outcome [13] | outcome [14] | outcome [15] | Potency [18] | outcome [19]

Cc1c(NC(=O)c2cccnc2)c(=O)n(-c2ccccc2)n1C
inactive: outcome [1] | Potency [2] | outcome [3] | Potency [4] | fluorescence, relative to Rose Bengal [5] 0.269% [at 18.6 µM] | fluorescence, % of fluorescein control [6] -0.0361% [at 18.6 µM] | fluorescence, % of triamterene [7] -0.0133% [at 18.6 µM] | fluorescence, % of fluorescent control [17] 0.237% [at 18.6 µM] | fluorescence, % of fluorescein [8] -0.0295% [at 18.6 µM] | fluorescence, % of fluorescent control [9] -0.0145% [at 18.6 µM] | activity change [10] 0.0113% [at 18.6 µM] | fluorescence, % of fluorescent control [11] -0.0161% [at 18.6 µM] | fluorescence, % of Rose Bengal [12] 0.102% [at 18.6 µM] | fluorescence, % of fluorescent control [13] -0.005% [at 18.6 µM] | fluorescence, % of fluorescein control [14] -0.0688% [at 18.6 µM] | fluorescence, % of fluorescent control [15] 0.0214% [at 18.6 µM] | Potency [18] | outcome [19]

CN(C)CCOC(=O)C(c1ccccc1)C1(O)CCCC1 (centres undefined)
inactive: outcome [1] | Potency [2] | outcome [3] | Potency [4] | outcome [6] | outcome [7] | outcome [17] | outcome [8] | outcome [9] | outcome [10] | outcome [11] | outcome [12] | outcome [13] | outcome [14] | outcome [15] | Potency [18] | outcome [19]

OC1OCCOC1O (centres undefined)
inactive: outcome [1] | outcome [3] | outcome [5] | outcome [6] | outcome [7] | outcome [17] | outcome [8] | outcome [9] | outcome [10] | outcome [11] | outcome [12] | outcome [13] | outcome [14] | outcome [15] | Potency [18]

C=CCOC(=O)CCCCCC
inactive: outcome [1] | outcome [16] | Potency [2] | outcome [3] | outcome [6] | outcome [7] | outcome [17] | outcome [8] | outcome [10] | outcome [11] | outcome [12] | outcome [13] | outcome [14] | outcome [15] | Potency [18] | outcome [19]

COC(=O)c1cc(Cl)cc(Cl)c1
inactive: outcome [1] | outcome [3] | outcome [5] | outcome [6] | outcome [7] | outcome [17] | outcome [8] | outcome [10] | outcome [11] | outcome [12] | outcome [13] | outcome [14] | outcome [15] | Potency [18] | outcome [19]

CO/N=C(/C(=O)N[C@@H]1C(=O)N2C(C(=O)[O-])=C(C[n+]3ccn4ncccc43)CS[C@H]12)c1nsc(N)n1
inactive: outcome [1] | outcome [16] | outcome [3] | Potency [4] | outcome [6] | outcome [7] | outcome [17] | outcome [8] | outcome [9] | outcome [10] | outcome [11] | outcome [12] | outcome [13] | outcome [14] | outcome [15] | Potency [18] | outcome [19]
